From PubChem BioAssay AID488890 (Southern Research Specialized Biocontainment Screening …, 2010) come the findings set out here.

Hit rate of the full screen: of about 320,000 compounds, about 1,300 (0.41%) were called active. About 3% were inconclusive and are not listed. No rule for the calls is given here. The list is a sample of the results. Measured potencies and affinities stand elsewhere.

A short description of this assay: growth inhibition of non-replicating M. tuberculosis (AID 488890).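 Also: plate controls were DMSO cells for no effect and high antibiotic wells for full effect.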 To be noted: Mycobacterium tuberculosis non-replicating, at 25 µM, stronger effect = higher value.
`C/C(=N\NC(=O)C(C)Nc1cccc(Cl)c1)c1ccc([N+](=O)[O-])cc1` (stereo unspecified): the inhibition was 6.72%.
Regarding `Cc1ccc2oc(=O)c3cnn(CC(=O)NCCC(C)C)c3c2c1`, the inhibition is -1%.
Take `COCCN1C(=O)N[C@@H](c2ccccc2)[C@@H](C(=O)OC)[C@H]1C`: the inhibition is -23.2%.
Next, `CC(C)NC(=O)C(c1ccc(F)cc1)N(C(=O)CCC(=O)Nc1ccccn1)C1CCCCC1` (stereo unspecified): -1.84%; `O=C1Nc2ccccc2C1Cc1ccccc1` (stereo unspecified): 24.6%; `FC(F)(F)c1cc(CO[C@@H]2CCCN[C@@H]2c2ccccc2)cc(C(F)(F)F)c1`: 63.4%.
Regarding `CCOc1ccc(Br)cc1/C=N/NC(=O)c1ccncc1`, the inhibition stood at 73.7%.
Under `COc1ccc(C(=O)NCCc2c[nH]c3ccccc23)cc1` stands 25.8%.
Next, `CS(=O)(=O)c1ccc(Cl)c(NC(=O)COC(=O)CCc2c[nH]c3ccccc23)c1`: 74.8%; `Cc1cccc(NC(=O)COC(=O)Cc2c[nH]c3ccccc23)c1C`: 6.74%.
Consider `O=C(COC(=O)Cc1c[nH]c2ccccc12)Nc1cccc2ccccc12`, for which the inhibition is 2.45%.
For the compound `COc1ccc(CNC(=O)CCc2c[nH]c3ccccc23)cc1`, the inhibition was -7.3%.
Under `Cc1ccc(NC(=O)COC(=O)Cc2c[nH]c3ccccc23)cc1C` stands 35.7%; under `COc1ccc(NC(=O)COC(=O)CCCc2c[nH]c3ccccc23)cc1OC`, 16.1%; under `CS(=O)(=O)c1ccc(Cl)c(NC(=O)COC(=O)Cc2c[nH]c3ccccc23)c1`, -10%.
Under `CCc1ccccc1N(C(=O)c1snc(C(N)=O)c1N)C(C(=O)NCC1CCCO1)c1ccc(C)o1` (stereo unspecified) stands 37.2%; under `C[C@H]1COC(=O)[C@H](Cc2ccc(F)cc2)C/C=C\C[C@H](CC(=O)NCCO)C(=O)N1`, 6.21%; under `CCCCN(C(=O)C1CCC1)c1c(N)n(CCC)c(=O)[nH]c1=O`, -13.3%.
On to `COc1cc(OC)c(C2=NOC(C(=O)NCc3cccnc3)C2)cc1Cl` (stereo unspecified), for which the inhibition was 2.26%.
Take `COc1ccc(NC(=O)c2coc3ccccc23)cc1OC`: the inhibition turned out to be 48.1%.
Under `C[C@H](OC(=O)N1CCN(C(c2ccccc2)c2ccccc2)CC1)[C@@H]1O[C@@]2(C)CCC[C@H]1O2` stands 3.49%; under `COCCN1C(=O)c2ccccc2C(C(=O)N2CCN(c3ccccc3)CC2)C1c1ccc(F)cc1` (stereo unspecified), 30%; under `O=C(COC(=O)c1c[nH]c2ccccc12)Nc1ccc([N+](=O)[O-])cc1`, -4.96%.
Next, `CC(=O)Nc1ccc(NC(=O)COC(=O)CCCc2c[nH]c3ccccc23)cc1`: 13.7%; `Cc1ccc(NC(=O)CCc2c[nH]c3ccccc23)nc1`: 65.6%; `COc1cccc(NC(=O)COC(=O)CCCc2c[nH]c3ccccc23)c1`: 58.5%.
Under `Cc1ccnc(NC(=O)CCCc2c[nH]c3ccccc23)c1` stands 11.4%; under `NS(=O)(=O)c1cccc(NC(=O)COC(=O)CCCc2c[nH]c3ccccc23)c1`, 7.86%; under `COc1ccc2cc(C3CC(c4cccs4)=NN3C(C)=O)c(Cl)nc2c1` (stereo unspecified), -4.81%.
For the compound `CCCc1nc2c(=O)[nH]c3ccccc3c2o1`, the inhibition was -9.47%.
Under `CCCCc1nc2c(=O)[nH]c3ccccc3c2o1` stands -16.6%; under `CNCc1ccccc1Sc1ccc(O)c(O)c1`, 33.3%; under `CNCc1ccccc1Sc1cccc(O)c1`, -3.89%.
Next, `COc1ccc(CCNC(=O)COc2ccc(-c3ccc(C#N)cc3)cc2)cc1`: 72.4%; `O=C(O)COc1ccc2oc3ccccc3c2c1`: 3.49%.
For the compound `CC(=O)NCCOc1ccc2oc3ccccc3c2c1`, the inhibition was found to be 5.68%.
Under `CC(=O)Nc1ccc(NC(=O)COc2ccc(-c3ccc(C#N)cc3)cc2)cc1` stands -7.55%.
Next, `CC(C)N(Cc1ccccc1)C(=O)CC(=O)N(Cc1ccccc1)C(C)C`: 6.28%; `CCc1ccc(-c2cc(C)no2)cc1S(=O)(=O)Nc1cc(C)ccn1`: -1.42%; `CCOC(=O)N1CCN(C(=O)CN(C)S(=O)(=O)c2ccc(Cl)cc2)CC1`: -17.1%.
Take `CSCCC(NC(=O)c1ccco1)C(=O)NC1CCCCCC1` (stereo unspecified): the inhibition was -8.42%.
Next, `Cc1cc(Nc2nc3ccccc3nc2Cl)n(-c2ccccc2)n1`: 8.46%.
On to `CC(C)(O)C(=O)NNC(=S)NCc1ccco1`, for which the inhibition was -2.82%.
Turning to `CC(C)(C)NC(=S)NCc1ccco1`, the inhibition was -18.9%.
For the compound `COc1ccc(/C=N/NC(=O)c2cccs2)c2ccccc12`, the inhibition was determined as 76.3%.
For the compound `CCOC(=O)CCCNC(=O)COC(=O)c1cc(C)cc(C)c1`, the inhibition was -5.81%.
Under `CCOC(=O)CCCNC(=O)COC(=O)c1ccc(O)cc1` stands -2.65%; under `COc1ccc(S(=O)(=O)NCC2CCCN(Cc3ccc(C)o3)C2)cc1` (stereo unspecified), 8.61%.
Next, `COc1ccc(C(=O)N2CCN(CCNC(=O)C(=O)Nc3ccc(F)cc3)CC2)cc1OC`: -5.42%; `CC(C)NCC(=O)C12CC3CC(CC(C3)C1)C2`: -12.5%; `COc1ccc(C(=O)COC(=O)CCc2nc3ccccc3[nH]c2=O)cc1Br`: 5.73%.
Under `COC1CCCN(C(=O)c2ccc3oc(Cc4ccc(Cl)cc4)nc3c2)C1` (stereo unspecified) stands 23.6%; under `CCN(CC)c1ccc(CNCc2cccs2)cc1`, 6.27%.
Take `CC(NC(=O)c1cc(Br)ccc1Br)c1ccccc1` (stereo unspecified): the inhibition was -17.5%.
As to `CC(NC(=O)c1cc(Br)ccc1Cl)c1ccccc1` (stereo unspecified), the inhibition is 0.91%.
For `COc1ccc2oc(=O)c(C(=O)NC(C)c3ccccc3)cc2c1` (stereo unspecified), the inhibition was 16.5%.
Next, `CC(=O)OCCNC(=O)c1cc2ccccc2oc1=O`: -10.9%; `Cc1ccc(C(C)NC(=O)c2ccco2)cc1C` (stereo unspecified): 71.1%.
Next, `Cc1cc(C)cc(OCC(=O)NNC(=O)c2cc3ccccc3o2)c1`: -4.01%.
`COc1cccc2cc(C(=O)NC(C)c3ccccc3)c(=O)oc12` (stereo unspecified): the inhibition was determined as 26.4%.
`O=C(COc1ccccc1)NNC(=O)c1cc2ccccc2oc1=O`: the inhibition amounted to 10.5%.
As for `Cc1ccccc1CS(=O)(=O)CCC(=O)NCCCN1CCOCC1`, the inhibition is -2.86%.
Under `CCN(CC)CCNC(=O)c1ccc(NC(=O)c2cc(-c3ccco3)nc3ccccc23)cc1` stands 4.2%; under `O=C(CCc1ccccc1)Nc1cc(NC(=O)CCc2ccccc2)cc(C(=O)O)c1`, -12.7%.
Take `COc1ccc(C(=O)Nc2ccccc2NC(=O)c2ccc(OC)cc2)cc1`: the inhibition was -3.72%.
Regarding `COc1ccc(-c2nc(-c3cccs3)no2)cc1`, the inhibition turned out to be 24.2%.
Regarding `COc1ccc(/C=N/c2nc3ccccc3n2CCN2CCCCC2)cc1OC`, the inhibition was determined as 4.24%.
Next, `Cc1ccc(S(=O)(=O)N2CCOC2CNC(=O)C(=O)NCCN(C)C)cc1` (stereo unspecified): -4.76%; `CCN(C(=O)COC(=O)c1ccc(Cl)cc1N)C1CCCCC1`: 30.8%; `O=c1c2cc([N+](=O)[O-])cc([N+](=O)[O-])c2[nH]n1-c1ccccc1`: 5.65%.
Under `COc1ccc(CNC(=O)C/C(C)=N/NC(=O)COc2cccc(C)c2)cc1` stands -10.6%; under `CC(=NNC(=O)COc1cccc(C)c1)c1cccnc1`, 2.36%.
For `O=S(=O)(Nc1ccc2c3c(cccc13)CC2)c1ccc(F)cc1`, the inhibition was 21.3%.
Consider `O=S(=O)(Nc1c(O)ccc2ccccc12)c1ccc(F)cc1`, for which the inhibition was -1.3%.
Next, `O=C(COc1ccc(Br)cc1)Nc1ccccc1N1CCCC1`: 26.6%.
Turning to `CCn1c(NC2CCCCC2)nc2ccccc21`, the inhibition is 8.52%.
Next, `CCn1c(NC(=O)c2ccc(COc3ccc(C)cc3[N+](=O)[O-])o2)nc2ccccc21`: 14%; `O=C(Nc1nc2ccccc2n1Cc1ccccc1)c1ccc(COc2ccccc2[N+](=O)[O-])o1`: -4.43%; `CCn1c(CNC(=O)c2ccccc2)nc2ccccc21`: 2.98%.
Next, `CCn1c(-c2nonc2NC(=O)c2ccccc2)nc2ccccc21`: 3.27%.
On to `CN(C)CCCn1c(NC(=O)C2CCCCC2)nc2ccccc21`, for which the inhibition is 24.1%.
Next, `CCn1c(NC(=O)Nc2ccccc2OC)nc2ccccc21`: 43%; `CCn1c(NC(=S)Nc2ccccc2)nc2ccccc21`: 57.9%; `COc1ccc(C(C)(C)NC(=O)C2CCC(=O)N(C3CCCC3)C2)cc1OC` (stereo unspecified): 1.54%.
As to `O=C(O)c1cc(-c2ccc(Cl)cc2)n(-c2ccc(Cl)cc2)n1`, the inhibition worked out at 28.3%.
Next, `O=C(COC(=O)c1ccc(OC(F)F)cc1)Nc1cccc(S(=O)(=O)NC2=NCCC2)c1`: -15.4%; `CN(C)S(=O)(=O)N1CCC(Oc2ccc(C(=O)N3C[C@H]4CC[C@H]3C4)cc2)CC1`: -6.7%.
Under `O=C(CCS(=O)(=O)Cc1ccccc1)NCC1CCCO1` (stereo unspecified) stands -2.41%.
Regarding `CNC(=O)n1cc(C)c(-c2cccs2)n1`, the inhibition worked out at 3.54%.
Next, `O=C(NCc1cccnc1)C1CCC(CNS(=O)(=O)c2cccc3nsnc23)CC1` (stereo unspecified): -1.6%; `CCOc1cc(S(=O)(=O)NC2CCCCC2)ccc1F`: 22.4%; `C=CCn1c(SCC(=O)Nc2ccc(C(=O)O)cc2)nc2scc(-c3ccccc3)c2c1=O`: 6.43%.
Take `Cn1c(NC(=O)c2cccnc2)nc2ccccc21`: the inhibition worked out at 74.7%.
Under `Cn1c(CCNC(=O)c2ccccc2)nc2ccccc21` stands -11.6%.
Consider `CCn1c(/C=N/Nc2ccc(C(=O)O)cc2)nc2ccccc21`, for which the inhibition came out at 5.68%.
Under `O=C(Nc1nc2ccccc2n1CCN1CCOCC1)c1ccccc1` stands 78.5%; under `CCCn1c(CNC(=O)c2ccccc2)nc2ccccc21`, 1.31%.
Next, `CCn1c(C)nc2cc(C(=O)N/N=C/c3ccc(OC)cc3)ccc21`: -1.99%; `Cc1ccc(-n2nc3c(=O)n(CCCC(=O)NCc4ccc(Cl)cc4)nc(C)c3c2C)cc1`: 52.4%.
Consider `Cc1ccc(C(C(=O)NC2CCCC2)N(C(=O)c2csnn2)c2ccccc2)o1` (stereo unspecified), for which the inhibition was found to be 9.58%.
Under `O=[N+]([O-])c1cccc(/C=N\N2CCN(Cc3ccccc3Cl)CC2)c1` stands -2.97%.
Next, `O=C(COc1ccc(Br)cc1)N1CCC(c2ccccc2)C1` (stereo unspecified): 68%; `COC(=O)C1(C)CN(S(=O)(=O)c2ccc(C)cc2)c2cc(OC)ccc2C1=O` (stereo unspecified): 35.5%.
Next, `CC1=NCCN1S(=O)(=O)c1ccc(Br)c(C)c1`: 1.05%; `O=[N+]([O-])c1ccc(Oc2cccc(C(F)(F)F)c2)nc1`: 65.4%; `Cc1cc(Sc2ccc([N+](=O)[O-])cn2)ccc1Br`: 12.1%.
Regarding `O=S(=O)(c1cccc(C(F)(F)F)c1)c1ccc(O)cn1`, the inhibition is 0.61%.
Under `CCOc1ccc(CCNC(=O)COC(=O)Cn2cnc3ccccc3c2=O)cc1OCC` stands 18.2%; under `COc1ccccc1CNC(=O)COC(=O)COc1ccccc1Cc1ccccc1`, 25.1%; under `O=C(Nc1cccc(-n2cnnn2)c1)c1ccoc1COc1ccc(Cl)cc1`, 5.71%.
Take `CSc1ccccc1C(=O)C1CCCN(S(=O)(=O)c2c(C)noc2C)C1` (stereo unspecified): the inhibition was -0.64%.
